# From PubChem BioAssay (NCI)
# “And” between values parts separate entries of the source, which are not always exact repeats. Equal values may be shown once. Compounds without any hit were thinned out: in the full panel of roughly 79,000, 15% have a hit. The source holds several records for some structures; these can differ, active in one and inactive in another. The source made the active and inactive calls. No stated cut-off is given here; in the data, active means growth inhibition above about 70%; inactive means the rest.
# Columns and labels:
# [1] = NCI Yeast Anticancer Drug Screen. Data for the rad52 strain (AID 147);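 further: 0% = growth of vehicle-treated control cultures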; details: S. cerevisiae rad52 mutant growth inhibition, stronger effect = higher value
# Procedure, shortened: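 Here a repair-compromised yeast strain receives each compound; its growth is then quantified and normalised to vehicle-only controls.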
# [2] = NCI Yeast Anticancer Drug Screen. Data for the wt1 strain (AID 149);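 further: 0% = growth of vehicle-treated wt1 cultures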; details: S. cerevisiae wt1 strain (SPY 50644) growth inhibition, stronger effect = higher value
# Procedure, shortened: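 Measured: growth of wt1 yeast under compound versus vehicle treatment, reported as inhibition.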
# [3] = NCI Yeast Anticancer Drug Screen. Data for the rad50EPP+ strain (AID 151);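 further: 0% = growth of vehicle-treated control cultures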; details: S. cerevisiae rad50 mutant strain, stronger effect = higher value
# Procedure, shortened: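 Read-out is yeast growth inhibition relative to vehicle; cells used were the rad50EPP+ strain.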
# [4] = NCI Yeast Anticancer Drug Screen. Data for the mgt1 strain (AID 153); details: S. cerevisiae mgt1 mutant growth inhibition, stronger effect = higher value
# Procedure, shortened: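 Measured: inhibition of mgt1 yeast growth by compound, normalized to vehicle-treated cultures.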
# [5] = NCI Yeast Anticancer Drug Screen. Data for the rad50 strain (AID 155);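 further: 0% = growth of vehicle-only cultures of the same strain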; details: S. cerevisiae rad50 strain growth inhibition, stronger effect = higher value
# Procedure, shortened: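 Growth of the mutant yeast was measured after compound exposure and referenced to vehicle-treated cultures.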
# [6] = NCI Yeast Anticancer Drug Screen. Data for the mec2-1 strain (AID 157); details: S. cerevisiae mec2-1 strain, stronger effect = higher value
# Procedure, shortened: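 Using mec2-1 yeast: add compound, measure growth, express inhibition versus vehicle-treated cultures.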
# [7] = NCI Yeast Anticancer Drug Screen. Data for the rad14 strain (AID 159);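 further: 0% = growth of vehicle-treated control cultures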; details: S. cerevisiae rad14 strain growth inhibition, stronger effect = higher value
# Procedure, shortened: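 Here, inhibition of yeast growth was measured after compound exposure, using a strain with a genetic defect in DNA damage repair and vehicle-treated cultures as the reference.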
# [8] = NCI Yeast Anticancer Drug Screen. Data for the sgs1 mgt1 strain (AID 161);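 further: 0% = growth of cultures given vehicle only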; details: S. cerevisiae sgs1 mgt1 strain, stronger effect = higher value
# Procedure, shortened: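 Yeast cells carrying a defined DNA-repair defect were exposed to test compounds. Growth inhibition was measured relative to vehicle-treated controls.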
# [9] = NCI Yeast Anticancer Drug Screen. Data for the CLN2oe strain (AID 163);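 further: 0% = growth of vehicle-only control cultures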; details: S. cerevisiae CLN2oe strain, stronger effect = higher value
# Procedure, shortened: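 Whole-cell yeast growth assay. A strain engineered for altered cell-cycle control received compound, and inhibition relative to vehicle-treated cultures was recorded.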
# [10] = NCI Yeast Anticancer Drug Screen. Data for the cln2 rad14 strain (AID 165);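 further: 0% = growth equal to vehicle treated cultures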; details: S. cerevisiae cln2 rad14 strain, stronger effect = higher value
# Procedure, shortened: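 Yeast strain cln2 rad14, bearing defects in cell cycle control and DNA repair, serves as the test system; values reflect growth inhibition compared with vehicle.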
# [11] = NCI Yeast Anticancer Drug Screen. Data for the bub3 strain (AID 167); details: S. cerevisiae bub3 mutant strain, stronger effect = higher value
# Procedure, shortened: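 Whole-cell yeast assay. The mutant strain was incubated with compounds, and growth inhibition was determined by comparison with vehicle-treated cells.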
# [12] = NCI Yeast Anticancer Drug Screen. Data for the wt2 strain (AID 169);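 further: 0% = growth of vehicle-treated yeast cultures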; details: S. cerevisiae wt2 strain growth inhibition, stronger effect = higher value
# Procedure, shortened: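 Treated yeast vs. vehicle-treated yeast: growth inhibition determined.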
# [13] = NCI Yeast Anticancer Drug Screen. Data for the mlh1 strain (AID 171);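 further: 0% = growth of vehicle-treated control cultures of the same strain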; details: S. cerevisiae mlh1 strain growth inhibition, stronger effect = higher value
# Procedure, shortened: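 A yeast strain with a defined genetic lesion serves as the test organism. Cultures receive compound or vehicle, and growth is measured.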
# [14] = NCI Yeast Anticancer Drug Screen. Data for the sgs1 strain (AID 173);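 further: 0% = growth of vehicle-only control cultures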; details: S. cerevisiae sgs1 mutant, stronger effect = higher value
# Procedure, shortened: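 A genetically defined yeast mutant is incubated with the test compound, and its growth is compared to that of the same strain given vehicle.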
# [15] = NCI Yeast Anticancer Drug Screen. Data for the mlh1 rad18 strain (AID 175); details: S. cerevisiae mlh1 rad18 strain growth inhibition, stronger effect = higher value
# Procedure, shortened: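 Steps: expose repair-defective yeast to compound; measure growth; express inhibition against vehicle-treated controls.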
# [16] = NCI Yeast Anticancer Drug Screen. Data for the rad18 strain (AID 177); details: S. cerevisiae rad18 mutant growth inhibition, stronger effect = higher value
# Procedure, shortened: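 Measured value is growth inhibition of a yeast strain bearing a DNA repair alteration, referenced to vehicle-treated cells.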
# [17] = at 5.0 µM (retest, dose inferred, filed as 0.5)
# [18] = at 50.0 µM (retest, dose inferred, filed as 5.0)
structure (smiles),measurement,setting,value
Cc1cc(C)c(NC(=S)NC(=O)c2ccccc2)cc1C,growth inhibition,[1]; at 1.2 µM,-33% (inactive)
same,growth inhibition,[1]; at 3.7 µM,-58% (inactive)
same,growth inhibition,[1]; at 11.0 µM,-54% (inactive)
same,growth inhibition,[1]; at 33.0 µM,-41% (inactive)
same,growth inhibition,[1]; at 100.0 µM,-44% (inactive)
same,growth inhibition,[2]; at 1.2 µM,-46% (inactive)
same,growth inhibition,[2]; at 3.7 µM,-29% (inactive)
same,growth inhibition,[2]; at 11.0 µM,-39% (inactive)
same,growth inhibition,[2]; at 33.0 µM,-17% (inactive)
same,growth inhibition,[2]; at 100.0 µM,-14% (inactive)
same,growth inhibition,[3]; at 1.2 µM,-44% (inactive)
same,growth inhibition,[3]; at 3.7 µM,-41% (inactive)
same,growth inhibition,[3]; at 11.0 µM,-25% (inactive)
same,growth inhibition,[3]; at 33.0 µM,-18% (inactive)
same,growth inhibition,[3]; at 100.0 µM,-5% (inactive)
same,growth inhibition,[4]; at 1.2 µM,-57% (inactive)
same,growth inhibition,[4]; at 3.7 µM,-54% (inactive)
same,growth inhibition,[4]; at 11.0 µM,-25% (inactive)
same,growth inhibition,[4]; at 33.0 µM,26% (inactive)
same,growth inhibition,[4]; at 100.0 µM,37% (inactive)
same,growth inhibition,[5]; at 1.2 µM,-50% (inactive)
same,growth inhibition,[5]; at 3.7 µM,-52% (inactive)
same,growth inhibition,[5]; [17],-13% (inactive)
same,growth inhibition,[5]; at 11.0 µM,-52% (inactive)
same,growth inhibition,[5]; at 33.0 µM,-39% (inactive)
same,growth inhibition,[5]; [18],-4% (inactive)
same,growth inhibition,[5]; at 50.0 µM,18.4% (inactive)
same,growth inhibition,[5]; at 100.0 µM,-21% (inactive)
same,growth inhibition,[6]; at 1.2 µM,-41% (inactive)
same,growth inhibition,[6]; at 3.7 µM,-61% (inactive)
same,growth inhibition,[6]; [17],-16% (inactive)
same,growth inhibition,[6]; at 11.0 µM,-49% (inactive)
same,growth inhibition,[6]; at 33.0 µM,-46% (inactive)
same,growth inhibition,[6]; [18],4% (inactive)
same,growth inhibition,[6]; at 50.0 µM,-0.25% (inactive)
same,growth inhibition,[6]; at 100.0 µM,-11% (inactive)
same,growth inhibition,[7]; at 1.2 µM,-40% (inactive)
same,growth inhibition,[7]; at 3.7 µM,-48% (inactive)
same,growth inhibition,[7]; at 11.0 µM,-40% (inactive)
same,growth inhibition,[7]; at 33.0 µM,-16% (inactive)
same,growth inhibition,[7]; at 100.0 µM,-9% (inactive)
same,growth inhibition,[8]; [17],-7% (inactive)
same,growth inhibition,[8]; [18],41% (inactive)
same,growth inhibition,[8]; at 50.0 µM,25.3% (inactive)
same,growth inhibition,[9]; at 1.2 µM,-63% (inactive)
same,growth inhibition,[9]; at 3.7 µM,-78% (inactive)
same,growth inhibition,[9]; at 11.0 µM,-58% (inactive)
same,growth inhibition,[9]; at 33.0 µM,-64% (inactive)
same,growth inhibition,[9]; at 100.0 µM,-57% (inactive)
same,growth inhibition,[10]; [17],-4% (inactive)
same,growth inhibition,[10]; [18],15% (inactive)
same,growth inhibition,[10]; at 50.0 µM,2.25% (inactive)
same,growth inhibition,[11]; at 1.2 µM,-21% (inactive)
same,growth inhibition,[11]; at 3.7 µM,-17% (inactive)
same,growth inhibition,[11]; [17],8% (inactive)
same,growth inhibition,[11]; at 11.0 µM,38% (inactive)
same,growth inhibition,[11]; at 33.0 µM,65% (inactive)
same,growth inhibition,[11]; [18],79% (active)
same,growth inhibition,[11]; at 50.0 µM,49.6% (inactive)
same,growth inhibition,[11]; at 100.0 µM,62% (inactive)
same,growth inhibition,[12]; at 1.2 µM,-43% (inactive)
same,growth inhibition,[12]; at 3.7 µM,-49% (inactive)
same,growth inhibition,[12]; at 11.0 µM,-43% (inactive)
same,growth inhibition,[12]; at 33.0 µM,-4% (inactive)
same,growth inhibition,[12]; at 100.0 µM,22% (inactive)
same,growth inhibition,[13]; at 1.2 µM,-34% (inactive)
same,growth inhibition,[13]; at 3.7 µM,-20% (inactive)
same,growth inhibition,[13]; at 11.0 µM,-7% (inactive)
same,growth inhibition,[13]; at 33.0 µM,34% (inactive)
same,growth inhibition,[13]; at 100.0 µM,32% (inactive)
same,growth inhibition,[14]; at 1.2 µM,-62% (inactive)
same,growth inhibition,[14]; at 3.7 µM,-54% (inactive)
same,growth inhibition,[14]; at 11.0 µM,-45% (inactive)
same,growth inhibition,[14]; at 33.0 µM,-3% (inactive)
same,growth inhibition,[14]; at 100.0 µM,-1% (inactive)
same,growth inhibition,[15]; [17],-37% (inactive)
same,growth inhibition,[15]; [18],-12% (inactive)
same,growth inhibition,[15]; at 50.0 µM,8.65% (inactive)
same,growth inhibition,[16]; at 1.2 µM,-75% (inactive)
same,growth inhibition,[16]; at 3.7 µM,-62% (inactive)
same,growth inhibition,[16]; at 11.0 µM,-73% (inactive)
same,growth inhibition,[16]; at 33.0 µM,-41% (inactive)
same,growth inhibition,[16]; at 100.0 µM,-46% (inactive)
Cc1ccc(Sc2ccccc2N)cc1,growth inhibition,[1]; at 1.2 µM,9% (inactive)
same,growth inhibition,[1]; at 3.7 µM,-3% (inactive)
same,growth inhibition,[1]; at 11.0 µM,-13% (inactive)
same,growth inhibition,[1]; at 33.0 µM,45% (inactive)
same,growth inhibition,[1]; at 100.0 µM,98% (active)
same,growth inhibition,[2]; at 1.2 µM,16% (inactive)
same,growth inhibition,[2]; at 3.7 µM,6% (inactive)
same,growth inhibition,[2]; at 11.0 µM,-7% (inactive)
same,growth inhibition,[2]; at 33.0 µM,42% (inactive)
same,growth inhibition,[2]; at 100.0 µM,99% (active)
same,growth inhibition,[3]; at 1.2 µM,8% (inactive)
same,growth inhibition,[3]; at 3.7 µM,-1% (inactive)
same,growth inhibition,[3]; at 11.0 µM,16% (inactive)
same,growth inhibition,[3]; at 33.0 µM,64% (inactive)
same,growth inhibition,[3]; at 100.0 µM,93% (active)
same,growth inhibition,[4]; at 1.2 µM,0% (inactive)
same,growth inhibition,[4]; at 3.7 µM,-17% (inactive)
same,growth inhibition,[4]; at 11.0 µM,-21% (inactive)
same,growth inhibition,[4]; at 33.0 µM,38% (inactive)
same,growth inhibition,[4]; at 100.0 µM,98% (active)
same,growth inhibition,[5]; at 1.2 µM,0% (inactive)
same,growth inhibition,[5]; at 3.7 µM,-3% (inactive)
same,growth inhibition,[5]; [17],31% (inactive) and 32% (inactive)
same,growth inhibition,[5]; at 11.0 µM,-12% (inactive)
same,growth inhibition,[5]; at 33.0 µM,17% (inactive)
same,growth inhibition,[5]; [18],95% (active) and 62% (inactive)
same,growth inhibition,[5]; at 50.0 µM,90.5% (active)
same,growth inhibition,[5]; at 100.0 µM,98% (active)
same,growth inhibition,[6]; at 1.2 µM,-30% (inactive)
same,growth inhibition,[6]; at 3.7 µM,-18% (inactive)
same,growth inhibition,[6]; [17],50% (inactive) and 23% (inactive)
same,growth inhibition,[6]; at 11.0 µM,-32% (inactive)
same,growth inhibition,[6]; at 33.0 µM,25% (inactive)
same,growth inhibition,[6]; [18],95% (active) and 64% (inactive)
same,growth inhibition,[6]; at 50.0 µM,92.3% (active)
same,growth inhibition,[6]; at 100.0 µM,98% (active)
same,growth inhibition,[7]; at 1.2 µM,-4% (inactive)
same,growth inhibition,[7]; at 3.7 µM,-18% (inactive)
same,growth inhibition,[7]; at 11.0 µM,-10% (inactive)
same,growth inhibition,[7]; at 33.0 µM,32% (inactive)
same,growth inhibition,[7]; at 100.0 µM,99% (active)
same,growth inhibition,[8]; [17],-5% (inactive) and 43% (inactive)
same,growth inhibition,[8]; [18],91% (active) and 73% (active)
same,growth inhibition,[8]; at 50.0 µM,93.2% (active)
same,growth inhibition,[9]; at 1.2 µM,22% (inactive)
same,growth inhibition,[9]; at 3.7 µM,12% (inactive)
same,growth inhibition,[9]; at 11.0 µM,-3% (inactive)
same,growth inhibition,[9]; at 33.0 µM,46% (inactive)
same,growth inhibition,[9]; at 100.0 µM,98% (active)
same,growth inhibition,[10]; [17],42% (inactive) and 29% (inactive)
same,growth inhibition,[10]; [18],94% (active) and 67% (inactive)
same,growth inhibition,[10]; at 50.0 µM,91.7% (active)
same,growth inhibition,[11]; at 1.2 µM,-6% (inactive)
same,growth inhibition,[11]; at 3.7 µM,-2% (inactive)
same,growth inhibition,[11]; [17],34% (inactive) and 40% (inactive)
same,growth inhibition,[11]; at 11.0 µM,-10% (inactive)
same,growth inhibition,[11]; at 33.0 µM,24% (inactive)
same,growth inhibition,[11]; [18],94% (active) and 81% (active)
same,growth inhibition,[11]; at 50.0 µM,92% (active)
same,growth inhibition,[11]; at 100.0 µM,98% (active)
